Screening data: PubChem BioAssay, The Scripps Research Institute Molecular Screening Center
FBW7 activator – human FBW7 E3 ligase activation, primary screen. Q969H0. AlphaScreen FBW7–phospho-cyclin E peptide binding, activator screen. normalized activity (activation), % at 26.1 µM. hit rate 0.13% among 650,000; in the data active = normalized activity above about 1.9%;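 also: purified mutant Fbw7 with reduced substrate affinity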
Target sequence (Q969H0 whole entry, looked up): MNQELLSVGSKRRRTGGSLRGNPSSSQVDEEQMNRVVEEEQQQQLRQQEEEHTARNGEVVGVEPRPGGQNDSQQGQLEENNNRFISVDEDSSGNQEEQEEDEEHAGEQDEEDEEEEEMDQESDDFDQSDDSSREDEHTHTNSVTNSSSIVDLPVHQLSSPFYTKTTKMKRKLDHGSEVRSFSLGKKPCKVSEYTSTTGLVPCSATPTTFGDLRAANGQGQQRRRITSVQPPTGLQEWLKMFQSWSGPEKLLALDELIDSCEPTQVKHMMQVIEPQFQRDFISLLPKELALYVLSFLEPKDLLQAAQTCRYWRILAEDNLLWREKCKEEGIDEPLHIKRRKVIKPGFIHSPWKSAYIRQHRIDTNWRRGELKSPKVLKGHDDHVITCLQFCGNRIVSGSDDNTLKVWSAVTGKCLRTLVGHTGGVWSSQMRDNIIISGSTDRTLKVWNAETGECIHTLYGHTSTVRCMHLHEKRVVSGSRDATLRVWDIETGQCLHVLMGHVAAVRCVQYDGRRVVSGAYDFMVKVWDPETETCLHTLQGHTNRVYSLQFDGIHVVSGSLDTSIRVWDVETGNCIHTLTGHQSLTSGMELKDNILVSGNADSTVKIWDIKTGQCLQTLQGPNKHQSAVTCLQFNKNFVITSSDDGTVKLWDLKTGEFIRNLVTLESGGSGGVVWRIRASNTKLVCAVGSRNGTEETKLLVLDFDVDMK
TEAD-YAP inh – TEAD-YAP interaction inhibition. HEK-TIYL cells, TEAD-Gal4/YAP UAS-luciferase luminescence. inhibition, % at 9.12 µM. hit rate 1.4% among 640,000; in the data active = inhibition above about 32%;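 also: 0% = median of test compound wells and 100% = reference inhibitor wells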
MITF primary – human MITF inhibition, primary screen; O75030; AlphaScreen MITF homodimerization, bead proximity signal; inhibition, % at 2.6 µM; hit rate 0.91% among 650,000; AID 1259374; in the data active = inhibition above about 50%;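 also: 0% = vehicle wells with protein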
GPR151 ag – human GPR151 activation; PathHunter beta-arrestin GPR151 cells, luminescence; Q8TDV0; AID 1508602; hit rate 1% among 650,000; activation, % at 11.2 µM; in the data active = activation above about 4.9%;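 also: 0% = median of compound wells and 100% = cells with positive control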
GPR151 confirm – confirmation of human GPR151 activators; activation, % at 11.2 µM; 6,700 tested, under 10 active; GPR151 PathHunter beta-arrestin cells, luminescence, 90 min; % of EA-reagent control over plate median; AID 1508609; shares compounds with GPR151 ag;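 active = mean percent activation across replicates above the confirmation screen cutoff of 4.91%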
GPR119 ag – counter-screen for GPR151 activators: effect on human GPR119. shares compounds with GPR151 ag. GPR119 PathHunter beta-arrestin cells, luminescence, 90 min; 0 = compound-well median, 100 = enzyme-acceptor control. activation, % at 11.2 µM. hit rate 0.3% among 6,700;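 active = mean percent activation in the counterscreen above 29.09%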;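 also: counterscreen on off-target GPR119 to flag nonselective hits from the GPR151 activator screen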
* = called active by the depositor; x = not tested or not shown. In the library only some 3.5% were active in any assay of this set; here they are far more common.

SMILES | FBW7 activator | TEAD-YAP inh | MITF primary | GPR151 ag | GPR151 confirm | GPR119 ag
COc1ccc(SCCC(=O)Nc2ccc3sc(C)nc3c2)cc1 | -1 | -9 | 8 | 6.2* | 1 | 8
O=C1CCCN1CCn1cnc2c(Nc3ccc(N4CCOCC4)cc3)nc(N3CCN(c4ccccn4)CC3)nc21 | 0 | 14 | 6 | 0 | x | x
CCOc1ccccc1N1CCN(C(=O)COc2ccc3ccccc3c2)CC1 | 0 | 15 | 16 | -1 | x | x
C=CCn1c(CNC(=O)c2ccco2)nnc1SCC(=O)Nc1cccc(F)c1 | 0 | 2 | 3 | 7.3* | 1 | 1
O=C(NCc1ccc(Cl)c(Cl)c1)O[C@H]1CCc2ccccc21 | x | x | -36 | 2 | x | x
COc1ccc(/C=C(\C#N)C(=O)OCC(=O)N2c3ccccc3CC2C)cc1 (stereo unspecified) | 0 | 7 | 0 | 0 | x | x
O=C(CCc1nnc(COc2ccccc2)o1)NCc1nc2ccccc2s1 | 0 | -1 | 9 | 5.1* | 1 | 6
CCOC(=O)c1sc(/N=C/N(C)C)c(C(=O)OCC)c1C | 0 | -9 | 1 | 11* | 1 | 5
CCCOc1ccccc1CNC(C)(C)C | 0 | -13 | -22 | 9.3* | 1 | 3
N#C/C(=C\Nc1ccc(F)c([N+](=O)[O-])c1)c1nc(-c2cccc([N+](=O)[O-])c2)cs1 | 0 | -3 | -8 | 8.8* | -1 | 4
O=C1NN(c2ccc(F)c(Cl)c2)C(=O)/C1=C\c1cccc(I)c1 | 0 | 8 | 7 | 5.2* | 0 | 9
O=C(Nc1ccc(S(=O)(=O)NCc2ccccc2)cc1)N1CCCC1 | 0 | 1 | 1 | 7.0* | 0 | 15
CCn1c2ccccc2n2c(=O)n(CC(=O)Nc3ccc4c(c3)OCO4)nc12 | 1 | 14 | 9 | 5.7* | 1 | 2
COc1cc(NC(=O)CS(=O)(=O)c2ccc(C)cc2)cc(OC)c1OC | 0 | 2 | 13 | 6.0* | 0 | -9
C=CCn1c(SCC(=O)Nc2cccc(C)c2)nnc1-c1ccccc1O | 0 | 13 | 6 | 1 | x | x
Cc1cccc(NC(=O)c2ccc(N3C(=O)C4C5C=CC(C6CC56)C4C3=O)cc2)c1 (stereo unspecified) | 0 | -9 | -12 | -1 | x | x
COc1ccc(/C=N/N=c2\sc3ccccc3n2C)c(OC)c1 | 0 | -44 | 4 | 9.2* | 0 | 6
Cc1cc2nc3c(=O)[nH]c(=O)[nH]c3nc2cc1N | 0 | 8 | -1 | 0 | x | x
Cc1c(S(=O)(=O)N2CCN(c3ccccc3)CC2)c(=O)n(C)c(=O)n1C | 0 | 8 | 8 | 8.2* | 1 | 5
COc1ccc(CN2CCC3(CCC(CNS(=O)(=O)C(C)C)O3)CC2)cc1 (stereo unspecified) | 0 | 0 | -3 | 6.3* | 0 | 3
CCCCN(/C=N/S(=O)(=O)c1ccccc1)CCCC | 0 | 3 | 48 | 11* | 0 | 2
COCCNc1nc(-c2ccc(OC)c(OC)c2)no1 | 0 | 1 | -5 | 8.4* | 0 | 3
CC(C)c1nnc(C2CCN(C(=O)Cn3c(=O)oc4ccccc43)CC2)o1 | 0 | 11 | -11 | 9.7* | 1 | 0
C=CCNCCCOc1ccc(C(C)(C)C)cc1C | 0 | -7 | 32 | -1 | x | x
COc1ccc(-n2ncc3c(N4CCN(c5ccccc5)CC4)ncnc32)cc1 | 0 | -1 | -9 | -1 | x | x
Cc1c(NC(=O)Cc2ccc(Cl)cc2)c(=O)n(-c2ccccc2)n1C | 0 | 16 | -23 | 0 | x | x
CC1(C)CC(=O)C(C=NCCc2cccc(Cl)c2)=C(O)C1 | 0 | 21 | 6 | 5.4* | -1 | -16
C#CCN1CCc2cc(OC)c(OC)cc2C1C (stereo unspecified) | 0 | -10 | -10 | 6.4* | 2 | 4
CCOC(=O)N1CCN(C(=O)Cn2cnc3c2c(=O)n(C)c(=O)n3C)CC1 | 0 | -10 | -7 | 0 | x | x
